Test results published in ChEMBL document CHEMBL1961873, “Compounds: GSK PKIS; Assays: Nanosyn kinase panel” (2012).

Tests used:
[1] = target: Sphingosine kinase 1 (Homo sapiens) (UniProt Q9NYA1); conditions: at 1 µM;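 note: mean SPHK1 inhibition value reported from the GSK PKIS kinase panel screen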
[2] = target: T1, Sphingosine kinase 2 (Homo sapiens) (UniProt Q9NRA0); conditions: at 0.1 µM
T1 sequence (whole entry): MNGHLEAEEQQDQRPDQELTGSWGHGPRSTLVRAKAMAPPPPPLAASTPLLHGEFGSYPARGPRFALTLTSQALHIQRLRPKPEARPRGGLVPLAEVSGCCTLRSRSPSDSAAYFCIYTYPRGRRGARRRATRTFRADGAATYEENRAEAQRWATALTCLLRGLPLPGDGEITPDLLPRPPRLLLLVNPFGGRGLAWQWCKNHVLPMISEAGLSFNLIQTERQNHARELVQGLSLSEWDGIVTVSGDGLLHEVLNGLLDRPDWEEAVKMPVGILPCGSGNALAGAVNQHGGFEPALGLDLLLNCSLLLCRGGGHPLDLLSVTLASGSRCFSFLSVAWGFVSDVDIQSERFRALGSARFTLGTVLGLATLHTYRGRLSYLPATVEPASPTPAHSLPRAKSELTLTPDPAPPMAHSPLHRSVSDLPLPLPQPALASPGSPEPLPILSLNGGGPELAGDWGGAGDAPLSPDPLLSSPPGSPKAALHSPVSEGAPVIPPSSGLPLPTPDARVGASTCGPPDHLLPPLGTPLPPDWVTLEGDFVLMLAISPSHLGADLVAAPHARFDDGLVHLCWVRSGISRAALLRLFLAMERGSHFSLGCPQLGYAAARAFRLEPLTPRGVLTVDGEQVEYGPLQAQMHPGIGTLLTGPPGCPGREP

[3] = target: T1, Sphingosine kinase 2 (Homo sapiens); conditions: at 1 µM
[4] = target: Casein kinase II subunit alpha (Homo sapiens) (UniProt P68400); conditions: at 0.1 µM
[5] = target: Casein kinase II subunit alpha (Homo sapiens) (UniProt P68400); conditions: at 1 µM
[6] = target: T2, Inhibitor of nuclear factor kappa-B kinase subunit alpha (Homo sapiens) (UniProt O15111); conditions: at 0.1 µM
T2 sequence (whole entry): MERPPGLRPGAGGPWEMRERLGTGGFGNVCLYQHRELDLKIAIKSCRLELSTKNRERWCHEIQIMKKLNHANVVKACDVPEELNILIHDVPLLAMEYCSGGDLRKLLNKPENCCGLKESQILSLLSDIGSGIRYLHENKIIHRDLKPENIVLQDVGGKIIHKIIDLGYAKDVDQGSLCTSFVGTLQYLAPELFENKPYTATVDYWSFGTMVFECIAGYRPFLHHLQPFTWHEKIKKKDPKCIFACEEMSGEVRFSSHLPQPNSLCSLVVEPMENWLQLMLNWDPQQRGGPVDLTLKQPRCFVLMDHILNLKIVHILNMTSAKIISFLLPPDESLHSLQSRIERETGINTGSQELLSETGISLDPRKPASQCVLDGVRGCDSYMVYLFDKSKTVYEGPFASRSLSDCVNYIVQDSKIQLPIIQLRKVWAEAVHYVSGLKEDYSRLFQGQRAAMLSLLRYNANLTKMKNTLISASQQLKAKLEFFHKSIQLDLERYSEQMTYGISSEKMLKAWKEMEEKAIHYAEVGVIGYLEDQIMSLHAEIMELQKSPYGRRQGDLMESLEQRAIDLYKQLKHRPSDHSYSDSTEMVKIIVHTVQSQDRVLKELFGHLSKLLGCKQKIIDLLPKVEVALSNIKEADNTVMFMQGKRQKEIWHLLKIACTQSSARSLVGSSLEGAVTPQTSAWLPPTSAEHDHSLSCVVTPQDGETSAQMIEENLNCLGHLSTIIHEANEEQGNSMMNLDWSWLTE

[7] = target: T2, Inhibitor of nuclear factor kappa-B kinase subunit alpha (Homo sapiens); conditions: at 1 µM
[8] = target: T3, Inhibitor of nuclear factor kappa-B kinase subunit beta (Homo sapiens) (UniProt O14920); conditions: at 0.1 µM
T3 sequence (whole entry): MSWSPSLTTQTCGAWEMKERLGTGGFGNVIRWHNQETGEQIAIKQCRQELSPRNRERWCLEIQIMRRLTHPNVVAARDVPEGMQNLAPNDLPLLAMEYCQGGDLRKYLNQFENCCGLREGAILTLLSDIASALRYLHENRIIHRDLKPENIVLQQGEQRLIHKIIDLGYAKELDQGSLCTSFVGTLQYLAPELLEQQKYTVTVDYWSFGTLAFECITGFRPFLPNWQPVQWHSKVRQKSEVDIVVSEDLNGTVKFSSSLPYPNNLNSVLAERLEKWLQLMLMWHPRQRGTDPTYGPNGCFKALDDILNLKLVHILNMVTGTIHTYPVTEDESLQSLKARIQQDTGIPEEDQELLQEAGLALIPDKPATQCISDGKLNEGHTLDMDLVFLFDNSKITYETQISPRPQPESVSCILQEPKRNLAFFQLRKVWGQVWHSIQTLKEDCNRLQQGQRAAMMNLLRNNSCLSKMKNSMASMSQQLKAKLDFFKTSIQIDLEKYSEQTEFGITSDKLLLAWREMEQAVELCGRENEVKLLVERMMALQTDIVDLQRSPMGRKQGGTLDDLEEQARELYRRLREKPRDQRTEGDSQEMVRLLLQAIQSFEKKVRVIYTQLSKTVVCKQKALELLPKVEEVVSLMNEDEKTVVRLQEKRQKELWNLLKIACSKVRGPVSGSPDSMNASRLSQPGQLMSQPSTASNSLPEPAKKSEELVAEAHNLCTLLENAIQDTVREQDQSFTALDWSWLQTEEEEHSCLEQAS

[9] = target: T3, Inhibitor of nuclear factor kappa-B kinase subunit beta (Homo sapiens); conditions: at 1 µM
[10] = target: T4, Inhibitor of nuclear factor kappa-B kinase subunit epsilon (Homo sapiens) (UniProt Q14164); conditions: at 0.1 µM
T4 sequence (whole entry): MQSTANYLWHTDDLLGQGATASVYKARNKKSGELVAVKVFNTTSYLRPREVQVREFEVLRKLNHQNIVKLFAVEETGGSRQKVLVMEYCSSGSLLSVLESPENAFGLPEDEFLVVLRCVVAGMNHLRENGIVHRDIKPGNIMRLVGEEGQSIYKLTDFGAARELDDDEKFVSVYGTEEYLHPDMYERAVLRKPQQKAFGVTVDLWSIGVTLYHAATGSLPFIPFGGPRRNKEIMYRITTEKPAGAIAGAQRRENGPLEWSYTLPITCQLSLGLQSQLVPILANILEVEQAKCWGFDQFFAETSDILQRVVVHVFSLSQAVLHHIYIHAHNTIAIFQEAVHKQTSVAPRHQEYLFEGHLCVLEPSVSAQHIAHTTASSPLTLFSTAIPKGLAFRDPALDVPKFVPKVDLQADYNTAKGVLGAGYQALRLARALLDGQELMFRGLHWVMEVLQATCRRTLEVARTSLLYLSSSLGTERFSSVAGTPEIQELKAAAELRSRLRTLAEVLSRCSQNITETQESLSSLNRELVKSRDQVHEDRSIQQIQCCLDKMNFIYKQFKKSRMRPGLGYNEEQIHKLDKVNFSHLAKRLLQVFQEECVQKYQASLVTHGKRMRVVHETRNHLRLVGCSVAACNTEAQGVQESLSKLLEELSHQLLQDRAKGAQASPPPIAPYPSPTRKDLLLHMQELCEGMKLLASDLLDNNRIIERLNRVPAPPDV

[11] = target: T4, Inhibitor of nuclear factor kappa-B kinase subunit epsilon (Homo sapiens); conditions: at 1 µM
[12] = target: T5, Serine/threonine-protein kinase Nek1 (Homo sapiens) (UniProt Q96PY6); conditions: at 0.1 µM
T5 sequence (whole entry): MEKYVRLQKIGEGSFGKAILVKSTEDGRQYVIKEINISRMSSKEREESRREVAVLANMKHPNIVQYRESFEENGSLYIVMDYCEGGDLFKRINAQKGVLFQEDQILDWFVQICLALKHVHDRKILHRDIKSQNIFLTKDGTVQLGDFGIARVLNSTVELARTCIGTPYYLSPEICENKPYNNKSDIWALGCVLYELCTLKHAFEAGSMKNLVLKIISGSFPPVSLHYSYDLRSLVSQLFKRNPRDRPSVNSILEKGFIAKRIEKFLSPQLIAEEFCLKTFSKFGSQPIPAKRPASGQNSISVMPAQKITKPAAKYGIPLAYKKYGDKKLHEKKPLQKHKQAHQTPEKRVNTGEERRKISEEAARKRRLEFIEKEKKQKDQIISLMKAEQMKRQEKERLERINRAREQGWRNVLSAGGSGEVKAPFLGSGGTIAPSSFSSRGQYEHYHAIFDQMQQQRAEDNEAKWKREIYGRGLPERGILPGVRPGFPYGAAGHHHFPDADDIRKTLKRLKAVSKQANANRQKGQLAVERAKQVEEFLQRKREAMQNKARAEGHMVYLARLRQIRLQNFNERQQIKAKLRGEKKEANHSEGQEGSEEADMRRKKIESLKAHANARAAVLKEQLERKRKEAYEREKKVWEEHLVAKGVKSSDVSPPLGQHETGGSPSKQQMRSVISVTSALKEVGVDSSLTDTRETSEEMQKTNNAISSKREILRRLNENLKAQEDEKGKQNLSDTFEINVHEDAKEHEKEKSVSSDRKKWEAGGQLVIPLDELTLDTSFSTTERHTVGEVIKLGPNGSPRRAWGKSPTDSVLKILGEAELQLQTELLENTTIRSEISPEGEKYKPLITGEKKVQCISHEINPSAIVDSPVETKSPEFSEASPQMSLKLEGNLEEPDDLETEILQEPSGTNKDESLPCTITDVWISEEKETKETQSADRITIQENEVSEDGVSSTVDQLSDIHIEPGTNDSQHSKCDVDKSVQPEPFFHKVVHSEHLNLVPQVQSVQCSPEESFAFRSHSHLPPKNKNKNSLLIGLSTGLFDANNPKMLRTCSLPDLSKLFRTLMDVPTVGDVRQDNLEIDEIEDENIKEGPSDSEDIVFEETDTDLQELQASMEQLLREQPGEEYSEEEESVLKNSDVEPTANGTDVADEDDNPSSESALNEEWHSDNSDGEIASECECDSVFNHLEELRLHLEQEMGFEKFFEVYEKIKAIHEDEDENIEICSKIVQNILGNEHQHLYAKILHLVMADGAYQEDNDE

[13] = target: T5, Serine/threonine-protein kinase Nek1 (Homo sapiens); conditions: at 1 µM
[14] = target: T6, Serine/threonine-protein kinase Nek2 (Homo sapiens) (UniProt P51955); conditions: at 0.1 µM
T6 sequence (whole entry): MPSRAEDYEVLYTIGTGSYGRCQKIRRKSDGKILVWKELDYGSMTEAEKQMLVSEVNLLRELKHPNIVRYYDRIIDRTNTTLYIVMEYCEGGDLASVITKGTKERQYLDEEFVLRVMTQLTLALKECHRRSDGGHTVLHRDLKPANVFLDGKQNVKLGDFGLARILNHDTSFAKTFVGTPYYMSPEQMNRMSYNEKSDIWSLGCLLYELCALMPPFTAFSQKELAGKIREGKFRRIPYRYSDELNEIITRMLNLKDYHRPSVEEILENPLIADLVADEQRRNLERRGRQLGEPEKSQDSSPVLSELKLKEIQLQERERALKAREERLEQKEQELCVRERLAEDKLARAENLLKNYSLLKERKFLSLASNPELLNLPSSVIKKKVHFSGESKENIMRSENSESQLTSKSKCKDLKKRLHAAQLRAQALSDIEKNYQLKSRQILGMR

[15] = target: T6, Serine/threonine-protein kinase Nek2 (Homo sapiens); conditions: at 1 µM
[16] = target: Serine/threonine-protein kinase Nek6 (Homo sapiens) (UniProt Q9HC98); conditions: at 0.1 µM
[17] = target: Serine/threonine-protein kinase Nek6 (Homo sapiens) (UniProt Q9HC98); conditions: at 1 µM
[18] = target: Serine/threonine-protein kinase Nek7 (Homo sapiens) (UniProt Q8TDX7); conditions: at 0.1 µM
[19] = target: Serine/threonine-protein kinase Nek7 (Homo sapiens) (UniProt Q8TDX7); conditions: at 1 µM
[20] = target: T7, Serine/threonine-protein kinase Nek9 (Homo sapiens) (UniProt Q8TD19); conditions: at 0.1 µM;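 note: reported value is the mean percent inhibition of NEK9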
T7 sequence (whole entry): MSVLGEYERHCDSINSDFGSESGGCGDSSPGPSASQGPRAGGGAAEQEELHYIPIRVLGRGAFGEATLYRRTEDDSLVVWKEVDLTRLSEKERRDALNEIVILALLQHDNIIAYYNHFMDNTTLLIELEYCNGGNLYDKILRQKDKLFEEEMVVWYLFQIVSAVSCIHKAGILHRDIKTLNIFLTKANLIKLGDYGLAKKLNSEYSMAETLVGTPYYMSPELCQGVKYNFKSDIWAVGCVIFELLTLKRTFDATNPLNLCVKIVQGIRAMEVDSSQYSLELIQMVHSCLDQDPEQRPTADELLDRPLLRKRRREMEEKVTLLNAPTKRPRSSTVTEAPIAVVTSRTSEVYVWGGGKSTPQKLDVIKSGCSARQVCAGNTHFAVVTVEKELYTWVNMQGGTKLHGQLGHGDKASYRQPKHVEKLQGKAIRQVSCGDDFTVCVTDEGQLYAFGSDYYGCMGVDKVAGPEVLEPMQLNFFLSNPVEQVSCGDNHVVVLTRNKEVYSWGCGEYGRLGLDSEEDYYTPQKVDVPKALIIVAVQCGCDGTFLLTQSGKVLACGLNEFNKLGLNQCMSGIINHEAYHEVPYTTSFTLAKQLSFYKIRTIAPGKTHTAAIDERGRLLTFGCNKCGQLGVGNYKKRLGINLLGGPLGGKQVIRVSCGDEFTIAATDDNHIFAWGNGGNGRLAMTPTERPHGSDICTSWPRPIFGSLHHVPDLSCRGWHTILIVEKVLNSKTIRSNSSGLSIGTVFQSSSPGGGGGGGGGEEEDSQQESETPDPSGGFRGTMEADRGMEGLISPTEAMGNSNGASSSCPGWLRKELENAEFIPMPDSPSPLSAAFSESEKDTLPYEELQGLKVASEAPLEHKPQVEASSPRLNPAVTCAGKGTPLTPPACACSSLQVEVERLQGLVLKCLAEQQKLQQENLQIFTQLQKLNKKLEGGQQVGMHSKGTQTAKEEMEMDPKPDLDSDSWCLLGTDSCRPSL

Sequence of Serine/threonine-protein kinase Nek6 (Homo sapiens) (Q9HC98 whole entry): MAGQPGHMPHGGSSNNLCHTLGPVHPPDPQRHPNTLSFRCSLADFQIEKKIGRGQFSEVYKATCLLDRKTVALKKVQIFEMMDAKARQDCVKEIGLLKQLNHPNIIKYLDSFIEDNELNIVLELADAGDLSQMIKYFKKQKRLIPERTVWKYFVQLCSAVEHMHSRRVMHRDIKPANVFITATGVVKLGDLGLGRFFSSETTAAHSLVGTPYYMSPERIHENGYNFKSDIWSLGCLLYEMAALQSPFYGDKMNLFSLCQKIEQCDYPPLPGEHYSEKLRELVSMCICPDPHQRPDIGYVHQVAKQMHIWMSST
Sequence of Serine/threonine-protein kinase Nek7 (Homo sapiens) (Q8TDX7 whole entry, looked up): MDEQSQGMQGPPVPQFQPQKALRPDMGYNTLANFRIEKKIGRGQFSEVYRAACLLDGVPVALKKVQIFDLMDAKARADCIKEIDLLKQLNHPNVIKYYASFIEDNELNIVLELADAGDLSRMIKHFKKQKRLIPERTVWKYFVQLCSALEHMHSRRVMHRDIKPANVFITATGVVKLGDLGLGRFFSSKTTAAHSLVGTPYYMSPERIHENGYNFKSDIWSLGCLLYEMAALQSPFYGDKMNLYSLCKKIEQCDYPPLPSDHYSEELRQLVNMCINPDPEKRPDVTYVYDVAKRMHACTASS
Sequence of Casein kinase II subunit alpha (Homo sapiens) (P68400 whole entry, looked up): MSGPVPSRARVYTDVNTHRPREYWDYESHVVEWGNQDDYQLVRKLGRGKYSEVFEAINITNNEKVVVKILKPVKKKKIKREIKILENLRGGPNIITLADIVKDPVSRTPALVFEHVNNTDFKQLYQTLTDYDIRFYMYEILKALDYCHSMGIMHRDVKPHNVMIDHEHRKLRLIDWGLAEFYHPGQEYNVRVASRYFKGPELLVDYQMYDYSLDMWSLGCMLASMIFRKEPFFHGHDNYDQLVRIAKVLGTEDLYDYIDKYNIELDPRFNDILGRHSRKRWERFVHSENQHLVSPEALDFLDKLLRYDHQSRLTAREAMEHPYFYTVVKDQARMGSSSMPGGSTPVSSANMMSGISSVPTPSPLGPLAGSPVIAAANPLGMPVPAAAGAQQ
Sequence of Sphingosine kinase 1 (Homo sapiens) (Q9NYA1 whole entry): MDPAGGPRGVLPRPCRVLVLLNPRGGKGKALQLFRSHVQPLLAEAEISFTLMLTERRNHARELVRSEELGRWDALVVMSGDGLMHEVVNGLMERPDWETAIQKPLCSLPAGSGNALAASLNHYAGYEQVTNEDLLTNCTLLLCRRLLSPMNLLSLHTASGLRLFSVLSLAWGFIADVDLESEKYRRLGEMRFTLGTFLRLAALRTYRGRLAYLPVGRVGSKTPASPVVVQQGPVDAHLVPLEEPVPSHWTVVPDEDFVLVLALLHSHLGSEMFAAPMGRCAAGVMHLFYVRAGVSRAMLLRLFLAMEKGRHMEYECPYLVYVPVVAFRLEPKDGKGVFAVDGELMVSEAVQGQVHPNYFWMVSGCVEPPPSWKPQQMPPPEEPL

For `COC(=O)c1cncc(/C=C/c2c(C)cc(O)cc2C)c1`, the inhibition [1] was -4%, the inhibition [2] was -0.39% and the inhibition [3] was -0.47%. It also gave an inhibition [4] of 3.51%, an inhibition [5] of 11.9% and an inhibition [6] of 3.28%. The inhibition [7] was 5.67%, the inhibition [8] was 4.7% and the inhibition [9] was 7.41%. For the same molecule, the inhibition [10] was 8.93%, the inhibition [11] was 8.63% and the inhibition [12] was 1.51%. It also gave an inhibition [13] of 3.23%, an inhibition [14] of 4.54% and an inhibition [15] of 3.91%. The inhibition [16] was 0.94%, the inhibition [17] was 4.21% and the inhibition [18] was 2.47%. The inhibition [19] was 1.56% and the inhibition [20] was 2.09%.
